According to PubChem BioAssay (NCATS):
Values joined by “and” are separate entries in the source; they are usually repeats but may differ in a detail not shown here. Identical values can stand only once. Results filed as inconclusive are left out. Active and inactive are the calls of the source. Unless noted, calls follow the shape of the dose curve; as a rule, active = well fitted curve in the direction sought with a large enough effect; inconclusive = small, poorly fitted or top-dose-only effect, or another doubt; inactive = no such curve, though single readings can be large; an effect the other way counts as inactive or inconclusive.

Experiments:
[1] = target: M-phase phosphoprotein 8 (Homo sapiens) (UniProt Q99549); test: qHTS Validation Assay for Inhibitors for MPP8 Chromodomain Interactions with Methylated Histone Tails (AID 488949); also: nearly all actives have a fitted effect of over 55% in size; also: potency is read from the fitted curve at half-maximal effect
Summary of the method: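 Disruption of the preformed MPP8–trimethyl-H3K9 peptide complex (both 50 nM, 30 min, RT) is measured after 30 min compound exposure, using AlphaScreen proximity beads; aurintricarboxylic acid titration serves as plate control.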

[2] = target: Chromobox protein homolog 1 (Homo sapiens) (UniProt P83916); test: qHTS Validation Assay for Inhibitors of HP1-beta Chromodomain Interactions with Methylated Histone Tails (AID 488953); also: nearly all actives have a fitted effect of over 50% in size; also: potency is read from the fitted curve at half-maximal effect
Summary of the method: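 AlphaScreen proximity readout: streptavidin donor and Ni-chelate acceptor beads, 10 ug/mL final, 30 min dark, RT. Complex of 50 nM HP1-beta and 50 nM b-H3(1-18)K9me3 formed 30 min, then compound-treated 30 min; PBS pH 7.4/0.01% Tween-20.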

[3] = target: Methanococcus maripaludis chaperonin (MmCpn) (UniProt Q6LX38); test: High-Throughput Screening for Modulators of Cytosolic Chaperonin Activity: MmCpn Primary Screen (AID 488978);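 also: 50 nM MmCpn enzyme hydrolysing 30 µM ATP at 37 °C; 0% is about no effect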
Summary of the method: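 Measures ATPase turnover of the M. maripaludis chaperonin (50 nM final) against 30 uM ATP over 10 min at 37C, with compound added 5 min beforehand at room temperature. ADP is quantified by HTRF immunodetection.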

[4] = target: Transient receptor potential cation channel subfamily V member 1 (Homo sapiens) (UniProt Q8NER1); test: HTS Assay for Compounds that Act as Enhancers of the Vanilloid Receptor 1 (AID 488979); also: 0% is about no effect
Summary of the method: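 Calcium influx kinetics via Fluo-8 (480/520 nm) in TRPV1-expressing cells, 2000/well cultured overnight at 35.5C. Compound-alone read 3 min (agonist phase), followed by EC20 capsaicin challenge for 2 min (enhancer phase).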

[5] = target: Thyrotropin receptor (Homo sapiens) (UniProt P16473); test: qHTS Assay for Antagonists of the Thyroid Stimulating Hormone Receptor (AID 488980); also: series mostly up to about 58 µM; 0% is about no effect
Summary of the method: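 Cells expressing human TSHR (HEK293) are dispensed in HBSS/HEPES containing 70 uM RO 20-1724, compound is added, then TSH at EC80 (4 nM final). Antibody in lysis buffer follows, 30 minutes at room temperature before HTRF detection.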

[6] = target: D(1A) dopamine receptor (Homo sapiens) (UniProt P21728); test: HTS Assay for Allosteric Agonists of the Human D1 Dopamine Receptor: Primary Screen for Agonists (AID 488981); also: potency is read from the fitted curve at half-maximal effect; as to activation: 0% is about no effect
Summary of the method: (§1)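 Calcium flux in an inducible, force-coupled HEK293 Trex D1 line (overnight at 30 C): agonist mode is the 180 s kinetic read after compound; potentiator mode is the following 180 s read after dopamine at EC20.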

[7] = target: D(1A) dopamine receptor (Homo sapiens) (UniProt P21728); test: HTS Assay for Allosteric Agonists of the Human D1 Dopamine Receptor: Primary Screen for Potentiators (AID 488982); also: potency is read from the fitted curve at half-maximal effect
Summary of the method: as §1

[8] = target: D(1A) dopamine receptor (Homo sapiens) (UniProt P21728); test: HTS Assay for Allosteric Agonists of the Human D1 Dopamine Receptor: Primary Screen for Antagonists (AID 488983);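 also: calcium flux response to an EC80 dopamine challenge measured with no-wash dye; nearly all actives have a fitted effect of over 65% in size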; also: potency is read from the fitted curve at half-maximal effect
Summary of the method: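 Calcium flux readout, no-wash dye, inducible HEK293 T-REx D1 line (force-coupled). Compound added after 10 s baseline, 180 s kinetic read; then dopamine at EC80, further 180 s read.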

[9] = Validation screen for small molecules that induce genotoxicity in human embryonic kidney (HEK293T) cells expressing luciferase-tagged ELG1 (AID 493106); also: potency is read from the fitted curve at half-maximal effect
Summary of the method: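 qHTS format; 2,000 HEK293T ELG1-luc cells/well; 23 nL compound via pin tool; 16 hr, 37 °C/5% CO2; ONE-Glo, 30 min RT; luminescence read.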

[10] = target: Thyrotropin-releasing hormone receptor (Homo sapiens) (UniProt P34981); test: qHTS for Small Molecule Agonists and Allosteric Enhancers of Human TRH Receptor: Validation Screen for Agonists (AID 493127;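 active = calcium activation more than 3 SD above the typical response in the agonist read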;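 also: intracellular calcium rise by fluo-8 fluorescence before TRH EC20 addition; 0% is about no effect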); conditions: TRH receptor agonist cell assay; at 2 µM; stronger effect = higher value
Summary of the method: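 Read-out: intracellular calcium release measured kinetically by FDSS (fluo-8, ex 480/em 530 nm), 1 reading/s after a 10-cycle baseline. TRHR cells, 2000/well, cultured 18 h at 33.5C, dye-loaded at room temp. Compound-evoked positive calcium signal flags agonists.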

[11] = Nrf2 qHTS screen for inhibitors: Validation (AID 493153; active = well fitted inhibition curve with a large enough effect in the main read-out, with a control signal flat, not every such curve was filed as active); conditions: Potency: luciferase luminescence; viability change: measured here: cytotoxicity max response
Summary of the method: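 Concentration-response test in A549 ARE_Fluc reporter cells (5% FBS OPTI-MEM), compound exposure 18-24 h at 37°C, 5% CO2. Cell viability measured first by CellTiter-Fluor fluorescence; ARE-driven luciferase luminescence then measured as Nrf2 activity.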

[12] = qHTS for Inhibitors of Cell Surface uPA Generation: Validation Assay (AID 493164);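 also: RAW 264.7 macrophage cells exposed to compound for 18 h; 0% is about no effect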
Summary of the method: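 Compounds are titrated over seven points (2.45 nM–38.3 uM final) onto pre-plated RAW 264.7 cells and incubated for 18 h. Retained intracellular ATP, measured with ATP-Lite, indicates blocked lethal factor entry.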

[13] = target: Galactokinase (Homo sapiens) (UniProt P51570); test: qHTS Validation Assay for Inhibitors of Human Galactokinase (GALK) (AID 493189); also: 0% is about no effect
Summary of the method: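 Compounds were pin-transferred into ATP buffer, then GALK-galactose mix was added (final 5 nM enzyme, 100 uM galactose, 35 uM ATP). After 1 h at room temperature, remaining ATP was measured luminescently.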

[14] = Validation screen for small molecules that induce DNA re-replication in SW480 colon adenocarcinoma cells (AID 504364); also: 0% is about no effect
Summary of the method: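 Read-out: total Hoechst intensity of nuclei by fluorescence scanning imager; hits raise the fraction of nuclei with elevated DNA content. Cells received compound for 48 hr at 37 C before a 40 min stain.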

[15] = target: Peptidyl-prolyl cis-trans isomerase NIMA-interacting 1 (Homo sapiens) (UniProt Q13526); test: qHTS Validation Assay to Find Inhibitors of Pin1 (AID 504536; active = well fitted inhibition curve with a large enough effect in the polarisation, with a control signal flat, not every such curve was filed as active; the % refers to the polarisation;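 also: 0% = full Pin1 enzyme wells and -100% = no-enzyme wells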)
Summary of the method: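 Fluorescence polarization competition: compounds (titration) displace HiFluor-488-labeled Pin1-1b peptide from Pin1 (0.3 uM final) in pH 7.5 HEPES buffer with DTT, 10 min at room temperature; %Activity normalized to no-enzyme wells, curves fitted.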

[16] = target: Phosphoglycerate kinase, glycosomal (Trypanosoma brucei brucei) (UniProt P07378); test: qHTS Validation Assay to Find Inhibitors of Phosphoglycerate Kinase (AID 504547);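 also: control wells lack PGK and mark full inhibition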
Summary of the method: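 Luminescence end-point (Kinase-Glo Plus, 10 min) after a 60 min room-temperature coupled reaction. GAPDH at 100nM final supplies 1,3-BPG to PGK. Buffer: 100mM TEA pH 7.6, 5mM MgCl2, 0.01% Tween-20. Wells lacking PGK served as controls.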

[17] = target: phosphoglycerate mutase (Leishmania major) (UniProt Q4Q090); test: qHTS Validation Assay to Find Inhibitors of Phosphoglycerate Mutase (AID 504548);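 also: end-point luminescence from Kinase-GloPlus after the PGAM reaction; series mostly up to about 58 µM; % is scaled to controls: 0 for no effect and ±100 for the full control effect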
Summary of the method: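 L. major PGAM (1.25nM final) was added to substrate buffer and pinned compound, incubated 45 minutes at room temperature, then Kinase-GloPlus added; luminescence read after 10 minutes. Buffer: 100 mM TEA pH 7.6, 5 mM MgCl2, 0.01% Tween-20.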

[18] = target: Ubiquitin carboxyl-terminal hydrolase 1 (Homo sapiens) (UniProt O94782); test: Inhibitors of USP1/UAF1: Pilot qHTS (AID 504865); also: nearly all actives have a fitted effect of over 35% in size; also: potency is read from the fitted curve at half-maximal effect
Summary of the method: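 Kinetic fluorescence assay: 1nM USP1/UAF1, 15 min compound preincubation, then 150nM Ub-Rho; 480/540 nm.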

[19] = target: ATP-dependent 6-phosphofructokinase (Trypanosoma brucei brucei) (UniProt O15648); test: qHTS Assay to Find Inhibitors of T. brucei phosphofructokinase: hit validation (AID 492961);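 also: luminescence reports ADP formed as PFK phosphorylates fructose-6-phosphate with ATP; series mostly up to about 51 µM; % is scaled to controls: 0 for no effect and ±100 for the full control effect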
Summary of the method: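 Measures ADP output of PFK (1.25 nM) at 0.1 mM ATP, 0.5 mM F6P, pH 8.0 TEA buffer with 5 mM MgCl2. No-enzyme wells define full inhibition; uninhibited enzyme wells define zero.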

[20] = target: ATPase family AAA domain-containing protein 5 (Homo sapiens) (UniProt Q96QE3); test: Validation screen for small molecules that inhibit ELG1-dependent DNA repair in human embryonic kidney (HEK293T) cells expressing luciferase-tagged ELG1 (AID 493107); also: nearly all actives have a fitted effect of over 70% in size; also: potency is read from the fitted curve at half-maximal effect
Summary of the method: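 ELG1-luciferase HEK293T reporter; 5-fluorouridine + compound/DMSO, 16 hr, 37 °C, 5% CO2; ONE-Glo 30 min RT; luminescence read, qHTS format.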

Sequence of ATP-dependent 6-phosphofructokinase (Trypanosoma brucei brucei) (O15648 whole entry, looked up): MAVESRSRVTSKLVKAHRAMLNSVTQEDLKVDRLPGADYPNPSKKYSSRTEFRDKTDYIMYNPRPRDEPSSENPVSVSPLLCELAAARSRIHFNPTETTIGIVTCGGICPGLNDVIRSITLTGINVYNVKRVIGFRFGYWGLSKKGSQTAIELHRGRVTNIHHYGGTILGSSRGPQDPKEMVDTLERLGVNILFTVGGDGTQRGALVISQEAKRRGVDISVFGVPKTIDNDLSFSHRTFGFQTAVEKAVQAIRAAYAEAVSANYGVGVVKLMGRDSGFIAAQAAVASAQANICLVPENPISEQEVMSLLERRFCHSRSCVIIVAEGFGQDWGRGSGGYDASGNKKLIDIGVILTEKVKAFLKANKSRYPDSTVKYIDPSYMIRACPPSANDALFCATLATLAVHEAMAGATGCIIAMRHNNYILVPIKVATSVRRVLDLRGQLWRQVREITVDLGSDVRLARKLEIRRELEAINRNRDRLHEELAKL
Sequence of Ubiquitin carboxyl-terminal hydrolase 1 (Homo sapiens) (O94782 whole entry, looked up): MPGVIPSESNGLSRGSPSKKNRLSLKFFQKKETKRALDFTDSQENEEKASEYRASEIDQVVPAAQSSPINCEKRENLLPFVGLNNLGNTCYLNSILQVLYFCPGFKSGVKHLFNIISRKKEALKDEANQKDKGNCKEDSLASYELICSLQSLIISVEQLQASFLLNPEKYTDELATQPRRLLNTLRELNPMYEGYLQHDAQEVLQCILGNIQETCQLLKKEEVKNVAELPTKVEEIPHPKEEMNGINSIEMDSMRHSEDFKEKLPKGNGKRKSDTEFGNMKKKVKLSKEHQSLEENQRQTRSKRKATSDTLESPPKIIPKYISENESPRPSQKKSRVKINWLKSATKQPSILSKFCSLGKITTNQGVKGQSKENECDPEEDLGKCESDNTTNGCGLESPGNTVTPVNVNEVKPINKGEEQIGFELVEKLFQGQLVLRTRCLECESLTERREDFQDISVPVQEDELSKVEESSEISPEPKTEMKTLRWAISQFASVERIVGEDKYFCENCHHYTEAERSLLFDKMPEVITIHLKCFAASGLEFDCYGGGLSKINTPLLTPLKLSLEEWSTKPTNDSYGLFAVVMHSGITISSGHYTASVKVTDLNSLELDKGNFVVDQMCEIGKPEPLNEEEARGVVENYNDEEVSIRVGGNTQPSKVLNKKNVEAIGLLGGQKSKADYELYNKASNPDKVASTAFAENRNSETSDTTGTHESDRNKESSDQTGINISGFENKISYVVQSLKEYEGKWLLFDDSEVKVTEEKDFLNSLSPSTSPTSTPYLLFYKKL
Sequence of Transient receptor potential cation channel subfamily V member 1 (Homo sapiens) (Q8NER1 whole entry, looked up): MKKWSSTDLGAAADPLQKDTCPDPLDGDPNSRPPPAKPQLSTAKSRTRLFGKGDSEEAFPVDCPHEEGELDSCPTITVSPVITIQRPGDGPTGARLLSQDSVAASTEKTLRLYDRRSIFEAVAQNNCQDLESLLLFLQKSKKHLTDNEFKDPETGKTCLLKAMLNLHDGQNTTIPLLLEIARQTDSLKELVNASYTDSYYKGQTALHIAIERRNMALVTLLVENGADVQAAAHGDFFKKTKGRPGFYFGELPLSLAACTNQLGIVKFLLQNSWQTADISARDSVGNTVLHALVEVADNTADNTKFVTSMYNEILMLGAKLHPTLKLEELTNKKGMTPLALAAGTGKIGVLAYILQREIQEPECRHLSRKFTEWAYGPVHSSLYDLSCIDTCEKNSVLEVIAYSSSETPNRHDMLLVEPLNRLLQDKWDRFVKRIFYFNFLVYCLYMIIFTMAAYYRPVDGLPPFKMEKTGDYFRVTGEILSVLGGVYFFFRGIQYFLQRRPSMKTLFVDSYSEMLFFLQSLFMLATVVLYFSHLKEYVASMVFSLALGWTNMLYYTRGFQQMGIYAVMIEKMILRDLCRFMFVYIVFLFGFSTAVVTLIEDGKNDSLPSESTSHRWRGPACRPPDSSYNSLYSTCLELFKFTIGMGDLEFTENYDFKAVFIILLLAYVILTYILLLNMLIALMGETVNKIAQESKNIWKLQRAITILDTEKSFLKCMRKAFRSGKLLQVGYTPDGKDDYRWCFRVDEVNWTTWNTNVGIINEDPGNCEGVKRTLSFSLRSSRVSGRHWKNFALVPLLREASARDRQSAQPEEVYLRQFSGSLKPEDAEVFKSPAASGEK
Sequence of ATPase family AAA domain-containing protein 5 (Homo sapiens) (Q96QE3 whole entry, looked up, the tested form may be a part): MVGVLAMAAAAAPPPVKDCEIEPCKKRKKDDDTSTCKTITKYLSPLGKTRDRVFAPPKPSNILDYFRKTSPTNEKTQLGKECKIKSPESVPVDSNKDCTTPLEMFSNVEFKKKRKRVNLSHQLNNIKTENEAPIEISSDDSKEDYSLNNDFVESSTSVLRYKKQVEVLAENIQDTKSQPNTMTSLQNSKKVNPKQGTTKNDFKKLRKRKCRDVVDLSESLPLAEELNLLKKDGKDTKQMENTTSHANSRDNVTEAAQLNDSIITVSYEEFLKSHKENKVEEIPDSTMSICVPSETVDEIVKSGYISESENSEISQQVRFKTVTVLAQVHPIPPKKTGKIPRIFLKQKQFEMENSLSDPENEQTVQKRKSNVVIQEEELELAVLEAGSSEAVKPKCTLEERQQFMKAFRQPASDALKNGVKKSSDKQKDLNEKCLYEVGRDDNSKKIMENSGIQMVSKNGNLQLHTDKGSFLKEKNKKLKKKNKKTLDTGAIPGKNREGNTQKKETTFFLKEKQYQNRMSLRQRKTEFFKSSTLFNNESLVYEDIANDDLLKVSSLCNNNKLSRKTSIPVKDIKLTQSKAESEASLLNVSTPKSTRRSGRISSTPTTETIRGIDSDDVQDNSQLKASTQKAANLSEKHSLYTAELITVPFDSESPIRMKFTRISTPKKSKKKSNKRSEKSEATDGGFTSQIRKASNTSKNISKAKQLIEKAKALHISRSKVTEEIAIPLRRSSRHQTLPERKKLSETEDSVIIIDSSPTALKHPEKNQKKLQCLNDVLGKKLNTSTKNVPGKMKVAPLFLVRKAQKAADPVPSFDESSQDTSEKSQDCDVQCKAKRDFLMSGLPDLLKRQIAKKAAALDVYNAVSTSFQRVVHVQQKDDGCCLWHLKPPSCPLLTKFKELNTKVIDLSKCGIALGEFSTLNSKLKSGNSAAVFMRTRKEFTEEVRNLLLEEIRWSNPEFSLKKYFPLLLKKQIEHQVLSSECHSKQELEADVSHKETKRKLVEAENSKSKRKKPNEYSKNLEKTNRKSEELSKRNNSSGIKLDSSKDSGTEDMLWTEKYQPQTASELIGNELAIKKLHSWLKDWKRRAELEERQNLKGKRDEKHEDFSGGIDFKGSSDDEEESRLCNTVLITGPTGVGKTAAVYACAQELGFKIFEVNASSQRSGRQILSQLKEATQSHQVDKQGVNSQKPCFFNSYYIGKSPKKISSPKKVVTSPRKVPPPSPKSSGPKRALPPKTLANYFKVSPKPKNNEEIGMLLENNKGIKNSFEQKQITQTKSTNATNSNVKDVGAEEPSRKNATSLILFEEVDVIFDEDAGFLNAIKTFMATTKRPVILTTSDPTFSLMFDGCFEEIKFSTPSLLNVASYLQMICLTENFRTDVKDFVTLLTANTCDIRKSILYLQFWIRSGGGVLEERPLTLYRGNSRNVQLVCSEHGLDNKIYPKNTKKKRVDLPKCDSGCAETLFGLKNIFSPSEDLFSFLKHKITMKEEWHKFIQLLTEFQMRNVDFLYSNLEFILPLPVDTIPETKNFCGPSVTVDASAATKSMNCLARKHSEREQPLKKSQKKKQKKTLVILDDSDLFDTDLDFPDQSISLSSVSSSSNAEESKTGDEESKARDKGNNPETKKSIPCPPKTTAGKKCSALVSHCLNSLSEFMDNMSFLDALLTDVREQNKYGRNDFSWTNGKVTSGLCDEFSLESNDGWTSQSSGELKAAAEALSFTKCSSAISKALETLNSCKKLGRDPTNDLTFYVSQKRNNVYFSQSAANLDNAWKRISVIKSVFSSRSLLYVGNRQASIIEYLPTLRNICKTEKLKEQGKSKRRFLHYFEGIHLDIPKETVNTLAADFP
Sequence of Thyrotropin-releasing hormone receptor (Homo sapiens) (P34981 whole entry, looked up): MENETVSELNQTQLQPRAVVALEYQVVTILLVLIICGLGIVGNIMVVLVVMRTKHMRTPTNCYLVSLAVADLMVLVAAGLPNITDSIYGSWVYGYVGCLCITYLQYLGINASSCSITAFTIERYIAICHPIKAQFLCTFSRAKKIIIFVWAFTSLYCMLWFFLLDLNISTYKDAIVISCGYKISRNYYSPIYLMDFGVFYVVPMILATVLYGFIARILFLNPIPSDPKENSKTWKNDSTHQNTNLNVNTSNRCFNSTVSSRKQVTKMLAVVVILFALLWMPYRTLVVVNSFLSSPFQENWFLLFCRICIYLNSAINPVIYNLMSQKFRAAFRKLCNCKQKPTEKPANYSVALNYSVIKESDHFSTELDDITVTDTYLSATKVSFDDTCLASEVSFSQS
Sequence of Galactokinase (Homo sapiens) (P51570 whole entry, looked up): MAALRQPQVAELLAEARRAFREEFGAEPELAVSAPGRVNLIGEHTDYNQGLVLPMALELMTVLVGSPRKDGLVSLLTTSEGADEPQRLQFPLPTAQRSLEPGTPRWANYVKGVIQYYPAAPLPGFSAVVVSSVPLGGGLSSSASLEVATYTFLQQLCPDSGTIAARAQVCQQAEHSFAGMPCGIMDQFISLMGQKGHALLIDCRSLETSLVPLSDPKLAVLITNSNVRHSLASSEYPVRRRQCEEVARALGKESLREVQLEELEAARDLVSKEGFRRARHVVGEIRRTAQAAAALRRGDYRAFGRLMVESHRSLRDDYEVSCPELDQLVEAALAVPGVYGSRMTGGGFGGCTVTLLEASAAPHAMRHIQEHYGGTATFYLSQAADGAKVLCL
Sequence of Chromobox protein homolog 1 (Homo sapiens) (P83916 whole entry, looked up): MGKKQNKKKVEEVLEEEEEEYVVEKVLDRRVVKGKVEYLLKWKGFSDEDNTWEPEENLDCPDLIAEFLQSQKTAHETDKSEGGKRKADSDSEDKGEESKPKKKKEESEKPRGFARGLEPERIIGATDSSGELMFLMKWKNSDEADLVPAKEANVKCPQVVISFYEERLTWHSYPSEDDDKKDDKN

CNC1(C)C2CCC(C2)C1(C)C (stereo not drawn)
3.39%: viability change [11]
inactive: Potency [1] | Potency [2] | outcome [3] | outcome [4] | outcome [5] | Potency [6] | Potency [7] | Potency [8] | Potency [9] | activation [10] 0.375% | Potency [11] | outcome [12] | outcome [13] | outcome [14] | outcome [15] | outcome [16] | outcome [17] | Potency [18]

NC(=O)c1ncn([C@@H]2O[C@H](CO)[C@@H](O)[C@H]2O)c1O
2.79%: viability change [11]
inactive: Potency [1] | Potency [2] | outcome [3] | outcome [4] | outcome [5] | Potency [6] | Potency [7] | Potency [8] | outcome [19] | Potency [9] | Potency [20] | activation [10] 1.12% | Potency [11] | outcome [12] | outcome [13] | outcome [14] | outcome [16] | outcome [17] | Potency [18]

C(=C\c1ccccc1)/CN1CCN(C(c2ccccc2)c2ccccc2)CC1
inactive: Potency [1] | outcome [3] | outcome [4] | outcome [5] | Potency [6] | Potency [7] | Potency [8] | Potency [9] | Potency [20] | activation [10] 0.438% | outcome [12] | outcome [13] | outcome [14] | outcome [15] | outcome [16] | outcome [17]

CCN(CC)CCCN(c1ccccc1)C1Cc2ccccc2C1
inactive: Potency [1] | Potency [2] | outcome [3] | Potency [6] | Potency [7] | outcome [19] | Potency [9] | Potency [20] | Potency [11] | outcome [12] | outcome [15] | outcome [16] | outcome [17] | Potency [18]
-6.42%: viability change [11]

CC(=O)[C@]1(O)Cc2c(O)c3c(c(O)c2[C@@H](O[C@H]2C[C@H](N)[C@H](O)[C@H](C)O2)C1)C(=O)c1ccccc1C3=O
-47.3%: viability change [11]
inactive: outcome [3] | outcome [5] | outcome [19] | activation [10] 17.9% | Potency [11] | outcome [12] | outcome [13] | outcome [16] | outcome [17]
active: Potency [1] 28.2 µM | Potency [2] 39.8 µM | Potency [6] 11.2 µM | Potency [7] 2.91 µM | Potency [9] 0.58 µM | Potency [20] 5.8 µM | Potency [18] 50.1 µM and 39.8 µM

COc1ccc([C@@H]2Sc3ccccc3N(CCN(C)C)C(=O)[C@@H]2OC(C)=O)cc1
inactive: Potency [1] | Potency [2] | outcome [3] | outcome [5] | Potency [6] | Potency [8] | outcome [19] | Potency [9] | Potency [20] | outcome [12] | outcome [13] | outcome [14] | outcome [15] | outcome [16] | outcome [17] | Potency [18]

Fc1ccc(C(c2ccc(F)cc2)N2CCN(C/C=C/c3ccccc3)CC2)cc1
active: Potency [20] 23.1 µM
inactive: Potency [1] | outcome [3] | outcome [4] | outcome [5] | Potency [6] | Potency [7] | Potency [8] | outcome [12] | outcome [13] | outcome [15] | outcome [16] | outcome [17]

Cc1nc2ccccn2c(=O)c1CCN1CCC(C(=O)c2ccc(F)cc2)CC1
-13.1%: viability change [11]
inactive: Potency [1] | Potency [2] | outcome [3] | outcome [4] | Potency [7] | Potency [9] | activation [10] 1.44% | Potency [11] | outcome [12] | outcome [13] | outcome [14] | outcome [15] | outcome [16] | outcome [17] | Potency [18]
active: Potency [8] 4.47 µM
